“And” between values parts separate entries of the source, which are not always exact repeats. Identical values can stand only once. Records with an inconclusive call do not appear. The source made the active and inactive calls. Unless noted, calls come from the whole dose curve.

Test [1] deals with Glucocorticoid receptor (Homo sapiens) (UniProt P04150). Kind of test: qHTS assay for small molecule agonists of glucocorticoid receptor signaling (AID 588532; active = well fitted curve in the direction sought with a large enough effect in the signal ratio, with a control signal flat; the % refers to the signal ratio;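 note: 100% = dexamethasone at 0.1 µM and 0% = DMSO only wells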). Particulars: HeLa MMTV-bla, beta-lactamase ratio, agonist, 18 h; activation: stronger effect = higher value, percent of dexamethasone control, DMSO zero. The procedure, abridged: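 Quantitative HTS using CellSensor MMTV-bla HeLa cells in charcoal/dextran-treated serum; compounds tested up to 92 uM. After 18 h at 37 C, CCF4 dye reported reporter induction.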
A general note: qHTS replaces the single test concentration by a dilution series.

Test [2] has the same target. Kind of test: qHTS assay for small molecule antagonists of glucocorticoid receptor signaling (AID 588533; active = well fitted inhibition curve with a large enough effect in the signal ratio, with a control signal flat, not every such curve was filed as active; the % refers to the signal ratio;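 note: cells stimulated with 2 nM dexamethasone as agonist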; note: potency is the fitted concentration of half-maximal effect). In a few lines:
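Antagonist-mode qHTS: compound titrations added to GRE-bla HeLa cells, then dexamethasone 2 nM final; 18 h, 37 C. CCF4 FRET fluorescence normalized to dexamethasone and DMSO; IC50 from Hill fit.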

Test [3] can be described thus: qHTS assay for small molecule antagonists of peroxisome proliferator-activated receptor delta signaling (AID 588535; active = well fitted inhibition curve with a large enough effect in the signal ratio, with a control signal flat, not every such curve was filed as active; the % refers to the signal ratio;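 for max response: cells co-treated with a PPAR-delta agonist as stimulator during compound exposure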). To be noted: HEK293T PPARd-UAS-bla, beta-lactamase FRET ratio, 18 h; 460 nm channel. In a few lines:
(§1)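 HEK293T PPAR-delta-UAS-bla cells, 4000/well, 2% charcoal/dextran FBS; 5 h 37 C; cpd titration; 18 h 37 C; CCF4 2 h RT; FI 460/530 nm; Hill fit → IC50, efficacy.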

In test [4] the target is Peroxisome proliferator-activated receptor delta (Homo sapiens) (UniProt Q03181). Described as above. The procedure, abridged:
as §1

Test [5] concerns the target Vitamin D3 receptor (Homo sapiens) (UniProt P11473). Kind of test: qHTS assay for small molecule agonists of vitamin D receptor signaling (AID 588543).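 Note: 0% = DMSO basal and 100% = reference agonist control.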 In a few lines: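 VDR-UAS-bla HEK293T cells, 2000/well, 2% charcoal-stripped FBS; compound titration 16 h at 37 C; CCF4 beta-lactamase ratio read. Normalized to 50 nM 1-alpha,25-dihydroxyvitamin D3 (100%) and DMSO; Hill fit gives EC50, efficacy.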

Test [6] is described as follows: qHTS assay for small molecule activators of the nuclear factor-kappa B (NF-kB) signaling pathway (AID 651749; active = well fitted activation curve with a large enough effect in the signal ratio; the % refers to the signal ratio; note: series mostly up to about 77 µM; % of control where 0% means no effect). To be noted: NF-kB-bla ME-180 cells, beta-lactamase FRET ratio, 16 h; activation: stronger effect = higher value. The procedure, abridged: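 Readout: beta-lactamase reporter driven by an NF-kB response element, detected fluorescently as loss of FRET. Cells were the ME-180 line, treated 16 hr at 37C with pin-transferred compound.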

Test [7] is described as follows: qHTS assay for small molecule activators of the human pregnane X receptor (PXR) signaling pathway (AID 720659; call rule not given here; note: 0% is about no effect).
Test [8] is described as follows: qHTS assay for small molecule agonists of the antioxidant response element (ARE) signaling pathway (AID 651741; active = well fitted activation curve with a large enough effect in the signal ratio; the % refers to the signal ratio; note: potency is the fitted concentration of half-maximal effect; for activation: % of control where 0% means no effect). The procedure, abridged: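 Quantitative HTS in HepG2 cells stably expressing an ARE-beta-lactamase reporter; 16 h compound exposure at 37 C, followed by 2 h room-temperature incubation with LiveBLAzer B/G FRET substrate and fluorescence measurement.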

For test [9], the target named is Bile acid receptor (Homo sapiens) (UniProt Q96RI1). Kind of test: qHTS assay for small molecule antagonists of farnesoid X receptor signaling (AID 588526). Note: % is set by controls: 0 for no effect and ±100 for the full control effect. The procedure, abridged:
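Beta-lactamase reporter antagonist mode: HEK293T FXR-UAS-bla cells, titrated compound, CDCA stimulation, 16 h 37 C, CCF4 dye 2 h RT. Data normalized to CDCA 50 uM and DMSO; Hill-fit IC50.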

Test [10] shares this target. Kind of test: qHTS assay for small molecule agonists of farnesoid X receptor signaling (AID 588527).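 Note: series mostly up to about 77 µM; 0% = vehicle basal and 100% = reference agonist.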 To be noted: HEK293T FXR-UAS-bla, beta-lactamase ratio, 16 h; activation: stronger effect = higher value. In a few lines: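 Read-out: beta-lactamase reporter fluorescence with CCF4 substrate in GeneBLAzer FXR-UAS-bla HEK293T cells, after 16 h compound exposure at 37 C. Response scaled between DMSO basal (0%) and chenodeoxycholic acid at 100 uM (100%).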

Test [11] deals with Cytochrome P450 3A4 (Homo sapiens) (UniProt P08684). Kind of test: qHTS Assay for Inhibitors and Substrates of Cytochrome P450 3A4 (AID 884; active = well fitted curve in the direction sought with a large enough effect; an effect the other way counts as inactive or inconclusive; note: potency is the fitted concentration of half-maximal effect; nearly all actives have a fitted effect of over 50% in size). The procedure, abridged: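 20 nM human CYP3A4 with 25 uM Luciferin-PPXE (at KM) in 200 mM KPO4, preincubated 10 min with compound; NADPH regeneration started a 60 min RT reaction. Luciferin detected by luminescence, normalized to 57 uM ketoconazole as full inhibition.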

The target is the same in test [12]. Kind of test: qHTS Assay for Activators of Cytochrome P450 3A4 (AID 885; active = well fitted curve in the direction sought with a large enough effect; an effect the other way counts as inactive or inconclusive; note: nearly all actives have a fitted effect of over 65% in size). In a few lines:
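Steps: enzyme/substrate mix dispensed; compound added, 10 min RT; NADPH regeneration solution added, 60 min RT; luciferin detection buffer stops reaction; 20 min later luminescence measured.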

Test [13] can be described thus: Cell Viability - LYMP2-001 (AID 921; active = well fitted curve in the direction sought with a large enough effect; an effect the other way counts as inactive or inconclusive; note: potency is the fitted concentration of half-maximal effect; nearly all actives have a fitted effect of over 70% in size). In a few lines:
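Human lymphoblastoid LYMP2-001 cells, 2500 per well, in complete medium, treated 24 h at 37 C. Viability from cellular ATP by CellTiter-Glo luminescence; AC50 from Hill-equation fits of qHTS concentration-response.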

Test [14] is described as follows: MultiTox-Fluor Cytotoxicity Assay - LYMP1-002 - Live Cells (AID 955; active = well fitted curve in the direction sought with a large enough effect; an effect the other way counts as inactive or inconclusive;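 note: potency is the fitted concentration of half-maximal effect; cells exposed to compound for 16 hours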). The procedure, abridged:
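Read-out is live-cell protease activity (cell-permeant GF-AFC substrate, fluorescence Ex/Em=405/510), where a decrease indicates acute toxicity. Human lymphoblastoid cells were treated 16 hours at 37 C in a concentration series, and AC50 values came from standard Hill modelling.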

A short description of test [15]: MultiTox-Fluor Cytotoxicity Assay - LYMP1-002 - Dead Cells (AID 960; active = well fitted curve in the direction sought with a large enough effect; an effect the other way counts as inactive or inconclusive; note: potency is the fitted concentration of half-maximal effect; nearly all actives have a fitted effect of over 60% in size). The procedure, abridged:
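LYMP1-002 cells 2500/well; 5 hr 37 C pre-incubation; compound 16 hr 37 C; MultiTox-Fluor reagent 60 min RT; dead-cell fluor Ex/Em 485/520. Norm. to DMSO (0%) vs 15 uM tetraoctylammonium bromide (100%); Hill AC50.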

Test [16] can be described thus: MultiTox-Fluor Cytotoxicity Assay - LYMP1-003 - Dead Cells (AID 961; active = well fitted curve in the direction sought with a large enough effect; an effect the other way counts as inactive or inconclusive; note: potency is the fitted concentration of half-maximal effect; nearly all actives have a fitted effect of over 70% in size). In a few lines:
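LYMP1-003 lymphoblastoid, 2500 cells/well, 5 hr settle then 16 hr cpd at 37 C; MultiTox-Fluor reagent 60 min RT; Ex/Em 485/520 dead-cell signal; norm. DMSO = 0%, 15 uM tetraoctylammonium bromide = 100%; Hill AC50.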

The nature of test [17]: Cell Viability - LYMP2-003 (AID 965; active = well fitted curve in the direction sought with a large enough effect; an effect the other way counts as inactive or inconclusive;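 note: potency is the fitted concentration of half-maximal effect; cells exposed to compounds for 24 h before reading; nearly all actives have a fitted effect of over 50% in size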). The procedure, abridged:
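Human lymphoblastoid LYMP2-003 cells, 2500/well, exposed to compounds for 24 h at 37 C in complete medium. Viability read as intracellular ATP by CellTiter-Glo luminescence; AC50 from Hill-equation fits of qHTS concentration-response data.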

Test [18] in a line: Cell Viability - LYMP2-011 (AID 969; active = well fitted curve in the direction sought with a large enough effect; an effect the other way counts as inactive or inconclusive; note: potency is the fitted concentration of half-maximal effect; nearly all actives have a fitted effect of over 60% in size). The procedure, abridged: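 2500 cells/well, 5 hr 37 C; compound added, 24 hr 37 C; CellTiter-Glo 30 min RT; luminescence. qHTS concentration-response, Hill-equation AC50. Tetraoctylammonium bromide positive control.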

Chain of Glucocorticoid receptor (Homo sapiens) (P04150 whole entry, looked up): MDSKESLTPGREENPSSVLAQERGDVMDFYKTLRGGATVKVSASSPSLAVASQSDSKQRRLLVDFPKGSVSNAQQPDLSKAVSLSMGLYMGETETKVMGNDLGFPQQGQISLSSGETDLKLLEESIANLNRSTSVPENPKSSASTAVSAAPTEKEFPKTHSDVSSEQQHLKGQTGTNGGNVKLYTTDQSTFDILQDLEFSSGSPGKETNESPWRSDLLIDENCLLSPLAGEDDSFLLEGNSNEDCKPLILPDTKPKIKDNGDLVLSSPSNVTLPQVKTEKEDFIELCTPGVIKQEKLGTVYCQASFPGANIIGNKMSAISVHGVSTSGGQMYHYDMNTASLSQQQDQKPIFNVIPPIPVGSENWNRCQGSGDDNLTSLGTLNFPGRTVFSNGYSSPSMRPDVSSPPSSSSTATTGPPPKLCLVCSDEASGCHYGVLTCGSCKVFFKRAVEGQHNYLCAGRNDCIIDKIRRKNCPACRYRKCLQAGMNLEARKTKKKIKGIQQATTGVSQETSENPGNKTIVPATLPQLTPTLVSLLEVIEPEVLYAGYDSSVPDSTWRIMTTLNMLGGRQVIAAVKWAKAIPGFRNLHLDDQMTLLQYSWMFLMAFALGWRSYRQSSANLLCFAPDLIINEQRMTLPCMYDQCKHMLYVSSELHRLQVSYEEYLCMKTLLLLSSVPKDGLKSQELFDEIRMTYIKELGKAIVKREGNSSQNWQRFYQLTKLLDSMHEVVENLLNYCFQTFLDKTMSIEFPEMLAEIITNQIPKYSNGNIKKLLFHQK
Chain of Peroxisome proliferator-activated receptor delta (Homo sapiens) (Q03181 whole entry, looked up): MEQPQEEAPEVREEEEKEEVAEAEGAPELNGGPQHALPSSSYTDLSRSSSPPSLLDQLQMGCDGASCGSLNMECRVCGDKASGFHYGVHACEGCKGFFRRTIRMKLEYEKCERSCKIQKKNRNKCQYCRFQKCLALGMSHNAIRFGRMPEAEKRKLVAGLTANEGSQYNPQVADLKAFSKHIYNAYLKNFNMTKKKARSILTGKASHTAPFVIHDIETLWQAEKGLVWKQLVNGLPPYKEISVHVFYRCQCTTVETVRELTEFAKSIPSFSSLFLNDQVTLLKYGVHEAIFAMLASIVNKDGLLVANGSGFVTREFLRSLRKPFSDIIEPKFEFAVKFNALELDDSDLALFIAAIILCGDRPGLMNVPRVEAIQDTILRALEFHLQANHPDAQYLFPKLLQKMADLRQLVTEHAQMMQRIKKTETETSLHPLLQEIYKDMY
Chain of Vitamin D3 receptor (Homo sapiens) (P11473 whole entry, looked up): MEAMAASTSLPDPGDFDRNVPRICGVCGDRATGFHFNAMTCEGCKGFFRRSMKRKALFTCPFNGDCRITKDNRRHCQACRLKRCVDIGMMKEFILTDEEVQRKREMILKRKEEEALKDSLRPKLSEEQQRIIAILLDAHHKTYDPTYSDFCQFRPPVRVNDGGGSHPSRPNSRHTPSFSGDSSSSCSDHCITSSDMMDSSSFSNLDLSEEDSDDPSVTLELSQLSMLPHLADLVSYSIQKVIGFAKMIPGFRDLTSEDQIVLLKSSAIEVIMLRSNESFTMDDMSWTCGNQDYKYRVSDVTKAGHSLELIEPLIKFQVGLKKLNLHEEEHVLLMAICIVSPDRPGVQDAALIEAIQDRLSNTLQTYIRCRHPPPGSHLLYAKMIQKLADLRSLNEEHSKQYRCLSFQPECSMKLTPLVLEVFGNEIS
Chain of Bile acid receptor (Homo sapiens) (Q96RI1 whole entry, looked up): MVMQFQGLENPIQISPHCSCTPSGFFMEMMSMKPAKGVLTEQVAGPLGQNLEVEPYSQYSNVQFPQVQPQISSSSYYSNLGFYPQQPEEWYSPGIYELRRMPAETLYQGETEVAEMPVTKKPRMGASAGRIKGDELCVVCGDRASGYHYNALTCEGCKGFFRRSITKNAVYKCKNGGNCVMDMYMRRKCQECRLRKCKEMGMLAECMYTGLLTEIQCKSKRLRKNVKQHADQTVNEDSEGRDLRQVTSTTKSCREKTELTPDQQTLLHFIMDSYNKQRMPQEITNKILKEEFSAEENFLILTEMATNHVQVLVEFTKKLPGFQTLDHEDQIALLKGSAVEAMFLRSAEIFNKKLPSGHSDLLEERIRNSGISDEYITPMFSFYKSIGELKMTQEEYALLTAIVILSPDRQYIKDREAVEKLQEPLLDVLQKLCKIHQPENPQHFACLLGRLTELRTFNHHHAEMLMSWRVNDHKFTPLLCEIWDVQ
Chain of Cytochrome P450 3A4 (Homo sapiens) (P08684 whole entry, looked up): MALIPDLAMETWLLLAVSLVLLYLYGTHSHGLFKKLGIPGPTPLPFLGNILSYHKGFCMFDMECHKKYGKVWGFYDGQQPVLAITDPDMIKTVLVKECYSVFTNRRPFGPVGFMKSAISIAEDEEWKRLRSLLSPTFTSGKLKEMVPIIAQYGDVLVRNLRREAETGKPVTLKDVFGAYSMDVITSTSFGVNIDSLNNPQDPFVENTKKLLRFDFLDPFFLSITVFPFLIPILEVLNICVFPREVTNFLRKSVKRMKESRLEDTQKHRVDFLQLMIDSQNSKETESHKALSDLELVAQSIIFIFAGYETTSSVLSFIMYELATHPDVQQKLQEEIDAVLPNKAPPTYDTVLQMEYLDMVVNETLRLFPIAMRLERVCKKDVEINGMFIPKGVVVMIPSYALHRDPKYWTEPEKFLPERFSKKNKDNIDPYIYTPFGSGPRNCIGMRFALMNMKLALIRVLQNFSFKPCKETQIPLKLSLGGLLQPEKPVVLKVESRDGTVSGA

Take `COC(=O)NS(=O)(=O)c1ccc(N)cc1`: the activation in test [1] was -1.43% (inactive) and 1.04% (inactive); in [6], -0.373% (inactive) and -0.594% (inactive). Also, the Potency entry in test [2] and in test [4] was “inactive” in each case. Further, in test [3], the max response is -5.88%. Further, the result in test [5] and in [7] was inactive.
As to `CCCN(CC)CC1COC2(CCC(C(C)(C)C)CC2)O1` (centres undefined), the activation in [1] is 11.4% (inactive); in test [6] it was -1.56% (inactive). For the same molecule, the Potency result in test [2], in test [4] and in [8] was “inactive” each time. Further, the max response in [3] was 36.1%. For the same molecule, the molecule was called inactive in [5] and in test [7].
With `CC(C)C(=O)OCC(C)(C)C(OC(=O)C(C)C)C(C)C` (centres undefined), the activation is -2.67% (inactive) in test [1] and -2.62% (inactive) in [6]. Further, the Potency result in test [2] and in test [4] was “inactive” in each case. Further, the max response in test [3] is -3.86%. For the same molecule, the molecule was classed as inactive in test [5].
Turning to `COCC(=O)N(c1c(C)cccc1C)[C@H](C)C(=O)OC`, the Potency entry in test [9] was “inactive”. Further, in test [10], the activation was 0.109% (inactive). Moreover, in test [5], the outcome was inactive.
In the case of `COc1ccc(O)c(C(C)(C)C)c1`, the Potency entry in test [9] and in test [2] was “inactive” each time. The activation in test [1] was -14% (inactive). Further, in test [5], the molecule was called inactive.
`CN(C)c1nc(=O)n(C2CCCCC2)c(=O)n1C`: the Potency result in test [9], in test [4] and in [8] was “inactive” each time. Moreover, in [10], the activation is -1.35% (inactive). The max response in [3] turned out to be 12.4%. Further, the outcome in [5] and in test [7] was inactive.
As to `CCC[CH2][Sn]([CH2]CCC)[CH2]CCC`, the activation in test [10] was 6.72% (inactive); in test [1], -13.3% (inactive).
In the case of `C=CC(=O)OCC(CO)(COC(=O)C=C)COC(=O)C=C`, the Potency is 7.94 µM (active) in test [11]; 3.16 µM (active) in test [13]; 3.98 µM (active) in [14]; 3.16 µM (active) in test [15]; 7.94 µM (active) in test [16]; 3.98 µM (active) in test [17]. The Potency in test [18] was 5.01 µM (active); in test [2], 22.4 µM (active) and 20 µM (active); in test [8], 24.3 µM (active). Moreover, in [12], the Potency entry was “inactive”. Besides, the activation in test [10] is 1.06% (inactive). The outcome in test [5] was inactive.
Turning to `O=S(=O)(c1ccc(O)cc1)c1ccc(O)cc1`, the Potency entry in test [9], in [2] and in [4] was “inactive” in each case. Further, the activation is -2.06% (inactive) in test [10] and -0.813% (inactive) in [6]. In addition, in test [3], the max response came to 45.2%. The outcome in test [5] and in [7] was inactive.
Regarding `COP(=O)(OC)Oc1ccc([N+](=O)[O-])cc1`, the activation in test [10] was 5.22% (inactive). For the same molecule, the outcome in test [5] and in [7] was inactive. The Potency result in [8] is “inactive”.
For `c1cc[n+]2c(c1)-c1cccc[n+]1CC2`, the values for the activation in [1] and in test [6] were 1.75% (inactive) and -2.74% (inactive), respectively. For the same molecule, the Potency entry in test [2] and in [4] was “inactive” throughout. For the same molecule, in test [3], the max response was 45.8%. Further, the call in test [5] was inactive. Moreover, the Potency in test [8] was 8.63 µM (active).
For the molecule `CCNC(=O)NC(=O)/C(C#N)=N/OC`, the Potency result in test [9] and in test [4] was “inactive” in each case. The activation is -0.507% (inactive) in test [10] and 3.07% (inactive) in test [1]. For the same molecule, the max response in test [3] came out at 9.94%. Further, the molecule was called inactive in test [5]. Also, the Potency in [8] is 61.1 µM (active).
As for `O=c1[nH]c2ccccc2c(=O)o1`, the Potency entry in test [9], in test [2], in test [4] and in test [8] was “inactive” each time. The activation in [10] was 0.0754% (inactive); in [6], -0.747% (inactive). The max response in test [3] worked out at 29.4%. For the same molecule, the molecule was called inactive in test [5] and in test [7].

The values above are taken from PubChem BioAssay (NCATS).
